Paper PMC7862700, “An all-to-all approach to the identification of sequence-specific readers for epigenetic DNA modifications on cytosine”

Experiments:
Experiment in all cases: DAPPL (digital affinity profiling via proximity ligation, sequencing); 10 mM Tris-HCl pH 7.5, 50 mM NaCl, 1 mM DTT, 4% glycerol, room temperature, 30 min; GST-TFs on glutathione beads, 16-mer random dsDNA library, 0.1% formaldehyde crosslink after washing; high values mean tight binding
FEV = target: T1, FEV (Homo sapiens, UniProt Q99581 1-238); details: protein: recombinant; tags: N-terminal GST; dsDNA, one strand shown
T1 sequence: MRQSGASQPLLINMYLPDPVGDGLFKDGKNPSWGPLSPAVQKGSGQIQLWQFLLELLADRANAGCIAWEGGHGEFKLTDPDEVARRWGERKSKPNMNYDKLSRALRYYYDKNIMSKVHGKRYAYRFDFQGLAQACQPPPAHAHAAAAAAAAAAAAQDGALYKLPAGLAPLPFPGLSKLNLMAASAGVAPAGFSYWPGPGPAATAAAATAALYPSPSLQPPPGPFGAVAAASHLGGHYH
Method in brief: (§1)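 GST fusions of human transcription factors were expressed in yeast and captured with glutathione beads. Once given DNA barcodes and pooled alongside a tag-only sample, they were incubated for 30 min at room temperature with 200 nmole of a random double-stranded 16-mer DNA library in Tris/NaCl/DTT/glycerol buffer, then washed, crosslinked (0.1% formaldehyde), proximity-ligated, PCR-amplified and sequenced on an Illumina NextSeq500. The binding signal of each hexamer is its read frequency for a factor divided by its frequency for the tag-only sample.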

ETV5 = ETV5 (Homo sapiens, UniProt P41161 1-510); details: protein: recombinant; tags: N-terminal GST; dsDNA, one strand shown
Method in brief: as §1

HSF1 = HSF1 (Homo sapiens, UniProt Q00613 1-529); details: protein: recombinant; tags: N-terminal GST; chain copies: 3; dsDNA, one strand shown
Method in brief: as §1

SPIC = target: T2, SPIC (Homo sapiens, UniProt Q8N5J4 1-248); details: protein: recombinant; tags: N-terminal GST; dsDNA, one strand shown
T2 sequence: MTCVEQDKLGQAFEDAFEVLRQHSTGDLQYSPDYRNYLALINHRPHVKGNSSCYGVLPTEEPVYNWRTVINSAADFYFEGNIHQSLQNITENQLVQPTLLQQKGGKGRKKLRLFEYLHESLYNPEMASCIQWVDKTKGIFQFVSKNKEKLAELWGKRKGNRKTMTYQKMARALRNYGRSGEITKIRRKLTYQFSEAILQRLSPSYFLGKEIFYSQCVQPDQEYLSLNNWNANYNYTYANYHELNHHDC
Method in brief: as §1

ELF4 = ELF4 (Homo sapiens, UniProt Q99607 1-663); details: protein: recombinant; tags: N-terminal GST; dsDNA, one strand shown
Method in brief: as §1

ELK4 = target: T3, ELK4 (Homo sapiens, UniProt P28324-2 1-405); details: protein: recombinant; tags: N-terminal GST; dsDNA, one strand shown
T3 sequence: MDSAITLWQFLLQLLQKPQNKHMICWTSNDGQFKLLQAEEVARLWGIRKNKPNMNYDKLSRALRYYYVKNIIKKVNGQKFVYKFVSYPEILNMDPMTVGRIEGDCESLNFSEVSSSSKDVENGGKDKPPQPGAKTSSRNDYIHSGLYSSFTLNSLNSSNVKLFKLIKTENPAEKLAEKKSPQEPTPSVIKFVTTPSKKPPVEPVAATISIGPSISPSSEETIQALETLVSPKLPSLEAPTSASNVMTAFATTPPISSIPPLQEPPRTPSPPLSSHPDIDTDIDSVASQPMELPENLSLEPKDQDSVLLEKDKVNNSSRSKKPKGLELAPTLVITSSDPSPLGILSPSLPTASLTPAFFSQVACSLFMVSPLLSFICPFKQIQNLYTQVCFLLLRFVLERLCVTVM
Method in brief: as §1

ETV2 = target: T4, ETV2 (Homo sapiens, UniProt O00321 1-342); details: protein: recombinant; tags: N-terminal GST; dsDNA, one strand shown
T4 sequence: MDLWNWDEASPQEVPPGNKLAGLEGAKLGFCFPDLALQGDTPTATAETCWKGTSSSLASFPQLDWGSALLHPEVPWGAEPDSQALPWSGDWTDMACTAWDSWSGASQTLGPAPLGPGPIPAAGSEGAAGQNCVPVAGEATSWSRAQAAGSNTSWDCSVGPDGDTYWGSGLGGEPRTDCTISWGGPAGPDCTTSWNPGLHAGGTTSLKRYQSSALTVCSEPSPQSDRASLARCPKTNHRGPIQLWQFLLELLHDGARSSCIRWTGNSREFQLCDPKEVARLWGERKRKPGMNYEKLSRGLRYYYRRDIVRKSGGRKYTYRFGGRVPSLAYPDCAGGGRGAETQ
Method in brief: as §1

ELF3 = target: T5, ELF3 (Homo sapiens, UniProt P78545 1-371); details: protein: recombinant; tags: N-terminal GST; dsDNA, one strand shown
T5 sequence: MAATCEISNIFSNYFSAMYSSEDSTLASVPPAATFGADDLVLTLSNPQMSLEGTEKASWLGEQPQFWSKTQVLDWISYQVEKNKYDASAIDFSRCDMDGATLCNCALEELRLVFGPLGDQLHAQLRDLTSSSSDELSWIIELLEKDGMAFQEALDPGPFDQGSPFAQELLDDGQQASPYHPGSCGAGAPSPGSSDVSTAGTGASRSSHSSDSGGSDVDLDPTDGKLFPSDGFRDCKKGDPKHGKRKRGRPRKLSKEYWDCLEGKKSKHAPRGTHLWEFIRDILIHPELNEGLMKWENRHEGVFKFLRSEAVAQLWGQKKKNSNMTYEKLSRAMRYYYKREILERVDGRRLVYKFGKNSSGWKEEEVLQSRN
Method in brief: as §1

CRX = CRX (Homo sapiens, UniProt O43186 1-299); details: protein: recombinant; tags: N-terminal GST; dsDNA, one strand shown
Method in brief: as §1

ETV1 = ETV1 (Homo sapiens, UniProt P50549 1-477); details: protein: recombinant; tags: N-terminal GST; dsDNA, one strand shown
Method in brief: as §1

ERF = target: T6, ERF (Homo sapiens, UniProt P50548 1-548); details: protein: recombinant; tags: N-terminal GST; dsDNA, one strand shown
T6 sequence: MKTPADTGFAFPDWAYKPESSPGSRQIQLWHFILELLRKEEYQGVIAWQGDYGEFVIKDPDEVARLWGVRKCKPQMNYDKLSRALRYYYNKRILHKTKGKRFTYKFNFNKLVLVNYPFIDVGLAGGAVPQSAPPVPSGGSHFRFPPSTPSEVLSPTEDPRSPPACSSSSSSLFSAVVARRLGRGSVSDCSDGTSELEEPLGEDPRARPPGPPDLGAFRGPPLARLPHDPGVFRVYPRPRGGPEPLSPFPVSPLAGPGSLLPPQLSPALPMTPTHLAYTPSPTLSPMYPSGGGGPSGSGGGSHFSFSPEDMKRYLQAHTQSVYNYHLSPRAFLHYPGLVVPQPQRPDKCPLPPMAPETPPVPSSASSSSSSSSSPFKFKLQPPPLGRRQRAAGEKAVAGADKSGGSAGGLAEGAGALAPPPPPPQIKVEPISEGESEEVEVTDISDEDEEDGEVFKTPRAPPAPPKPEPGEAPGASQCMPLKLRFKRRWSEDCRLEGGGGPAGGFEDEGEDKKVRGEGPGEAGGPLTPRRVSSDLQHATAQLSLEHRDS
Method in brief: as §1

ETV3L = target: T7, ETV3L (Homo sapiens, UniProt Q6ZN32 1-361); details: protein: recombinant; tags: N-terminal GST; dsDNA, one strand shown
T7 sequence: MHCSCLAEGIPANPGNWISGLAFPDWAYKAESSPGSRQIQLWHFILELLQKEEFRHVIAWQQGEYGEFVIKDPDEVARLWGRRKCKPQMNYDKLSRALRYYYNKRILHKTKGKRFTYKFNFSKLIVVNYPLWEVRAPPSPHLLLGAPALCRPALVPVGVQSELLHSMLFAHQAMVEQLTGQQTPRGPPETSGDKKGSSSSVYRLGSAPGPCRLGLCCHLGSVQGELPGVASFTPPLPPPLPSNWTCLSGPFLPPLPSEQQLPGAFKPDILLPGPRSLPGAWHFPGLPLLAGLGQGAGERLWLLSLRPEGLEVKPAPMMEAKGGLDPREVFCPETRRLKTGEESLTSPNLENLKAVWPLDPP
Method in brief: as §1

ETS2 = target: T8, ETS2 (Homo sapiens, UniProt P15036 1-469); details: protein: recombinant; tags: N-terminal GST; dsDNA, one strand shown
T8 sequence: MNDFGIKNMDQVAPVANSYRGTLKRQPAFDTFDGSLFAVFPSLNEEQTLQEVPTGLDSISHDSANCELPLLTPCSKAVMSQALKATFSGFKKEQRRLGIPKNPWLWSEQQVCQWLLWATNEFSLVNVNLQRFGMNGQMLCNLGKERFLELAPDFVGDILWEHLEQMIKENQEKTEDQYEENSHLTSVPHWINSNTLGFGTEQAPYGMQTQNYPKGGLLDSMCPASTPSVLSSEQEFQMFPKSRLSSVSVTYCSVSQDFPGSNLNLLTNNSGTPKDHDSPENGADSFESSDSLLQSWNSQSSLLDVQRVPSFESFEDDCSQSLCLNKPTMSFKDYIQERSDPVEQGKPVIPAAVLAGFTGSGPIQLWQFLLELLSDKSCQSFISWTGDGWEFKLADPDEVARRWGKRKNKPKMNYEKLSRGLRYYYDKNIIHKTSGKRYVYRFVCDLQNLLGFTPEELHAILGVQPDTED
Method in brief: as §1

SPDEF = target: T9, SPDEF (Homo sapiens, UniProt O95238 1-335); details: protein: recombinant; tags: N-terminal GST; dsDNA, one strand shown
T9 sequence: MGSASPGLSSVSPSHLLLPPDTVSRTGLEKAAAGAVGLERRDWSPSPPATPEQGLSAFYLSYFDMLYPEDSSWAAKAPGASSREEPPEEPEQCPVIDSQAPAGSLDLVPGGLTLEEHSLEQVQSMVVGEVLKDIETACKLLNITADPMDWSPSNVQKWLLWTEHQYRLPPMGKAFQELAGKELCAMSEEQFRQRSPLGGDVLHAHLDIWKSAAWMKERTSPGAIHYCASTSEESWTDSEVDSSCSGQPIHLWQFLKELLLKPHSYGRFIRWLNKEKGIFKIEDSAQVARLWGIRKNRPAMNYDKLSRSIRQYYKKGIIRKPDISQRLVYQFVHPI
Method in brief: as §1

ETV7 = target: T10, ETV7 (Homo sapiens, UniProt Q9Y603 1-341); details: protein: recombinant; tags: N-terminal GST; dsDNA, one strand shown
T10 sequence: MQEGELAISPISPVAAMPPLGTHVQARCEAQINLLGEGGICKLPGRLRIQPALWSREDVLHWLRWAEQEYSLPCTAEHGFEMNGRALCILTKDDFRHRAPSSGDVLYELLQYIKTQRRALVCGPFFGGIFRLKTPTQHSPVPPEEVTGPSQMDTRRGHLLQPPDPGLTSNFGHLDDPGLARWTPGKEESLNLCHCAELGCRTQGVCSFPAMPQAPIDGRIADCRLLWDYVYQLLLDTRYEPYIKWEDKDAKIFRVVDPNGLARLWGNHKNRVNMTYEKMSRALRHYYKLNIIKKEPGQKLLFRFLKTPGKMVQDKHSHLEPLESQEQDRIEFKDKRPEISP
Method in brief: as §1

ELF5 = target: T11, ELF5 (Homo sapiens, UniProt Q9UKW6-2 1-255); details: protein: recombinant; tags: N-terminal GST; dsDNA, one strand shown
T11 sequence: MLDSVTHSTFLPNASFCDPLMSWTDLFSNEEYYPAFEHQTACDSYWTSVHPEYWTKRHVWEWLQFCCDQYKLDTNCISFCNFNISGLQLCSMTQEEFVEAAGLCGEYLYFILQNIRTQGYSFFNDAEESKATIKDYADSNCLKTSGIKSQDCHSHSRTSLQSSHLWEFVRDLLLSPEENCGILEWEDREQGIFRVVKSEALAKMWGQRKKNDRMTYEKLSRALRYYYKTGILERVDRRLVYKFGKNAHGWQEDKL
Method in brief: as §1

ETV3 = target: T12, ETV3 (Homo sapiens, UniProt P41162-2 1-143); details: protein: recombinant; tags: N-terminal GST; dsDNA, one strand shown
T12 sequence: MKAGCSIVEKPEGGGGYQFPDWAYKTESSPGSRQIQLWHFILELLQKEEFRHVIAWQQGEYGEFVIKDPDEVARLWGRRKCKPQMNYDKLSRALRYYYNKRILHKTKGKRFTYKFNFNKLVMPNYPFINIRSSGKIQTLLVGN
Method in brief: as §1

ETV6 = ETV6 (Homo sapiens, UniProt P41212 1-452); details: protein: recombinant; tags: N-terminal GST; dsDNA, one strand shown
Method in brief: as §1

Sequence of ETV5 (P41161 whole entry): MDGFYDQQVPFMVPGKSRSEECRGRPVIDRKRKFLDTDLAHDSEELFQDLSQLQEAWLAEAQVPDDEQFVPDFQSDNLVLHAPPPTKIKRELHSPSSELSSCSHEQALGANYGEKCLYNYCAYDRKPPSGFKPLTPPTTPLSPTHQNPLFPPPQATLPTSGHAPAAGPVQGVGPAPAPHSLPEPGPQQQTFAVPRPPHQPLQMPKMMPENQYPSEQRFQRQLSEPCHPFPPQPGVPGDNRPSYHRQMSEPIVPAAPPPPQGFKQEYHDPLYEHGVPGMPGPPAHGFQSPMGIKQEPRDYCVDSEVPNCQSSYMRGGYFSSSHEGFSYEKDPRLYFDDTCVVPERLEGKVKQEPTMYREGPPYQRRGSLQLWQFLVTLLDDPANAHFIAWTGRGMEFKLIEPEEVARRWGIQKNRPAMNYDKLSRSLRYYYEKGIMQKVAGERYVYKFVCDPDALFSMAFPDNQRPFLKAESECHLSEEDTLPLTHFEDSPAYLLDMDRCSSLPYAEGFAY
Sequence of CRX (O43186 whole entry): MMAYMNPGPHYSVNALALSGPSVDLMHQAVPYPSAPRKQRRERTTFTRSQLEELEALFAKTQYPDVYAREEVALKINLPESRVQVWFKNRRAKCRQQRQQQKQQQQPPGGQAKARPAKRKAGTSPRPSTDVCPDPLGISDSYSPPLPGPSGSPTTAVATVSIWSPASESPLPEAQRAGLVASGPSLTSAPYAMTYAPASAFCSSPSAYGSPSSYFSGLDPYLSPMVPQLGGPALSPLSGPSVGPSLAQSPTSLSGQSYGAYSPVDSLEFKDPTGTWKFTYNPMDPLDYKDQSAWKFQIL
Sequence of ETV6 (P41212 whole entry): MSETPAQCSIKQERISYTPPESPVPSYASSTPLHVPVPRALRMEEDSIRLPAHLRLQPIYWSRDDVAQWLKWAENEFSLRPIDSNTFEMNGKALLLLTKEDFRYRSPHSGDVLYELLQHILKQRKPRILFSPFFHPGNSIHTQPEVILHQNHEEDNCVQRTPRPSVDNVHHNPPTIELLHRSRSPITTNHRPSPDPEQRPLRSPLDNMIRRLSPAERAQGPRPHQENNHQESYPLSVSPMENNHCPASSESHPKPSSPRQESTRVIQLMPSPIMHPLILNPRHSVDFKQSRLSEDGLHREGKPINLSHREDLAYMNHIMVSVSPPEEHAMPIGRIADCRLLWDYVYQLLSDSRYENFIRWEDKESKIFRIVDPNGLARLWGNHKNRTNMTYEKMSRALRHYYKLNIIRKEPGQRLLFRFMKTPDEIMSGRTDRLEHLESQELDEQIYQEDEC
Sequence of HSF1 (Q00613 whole entry): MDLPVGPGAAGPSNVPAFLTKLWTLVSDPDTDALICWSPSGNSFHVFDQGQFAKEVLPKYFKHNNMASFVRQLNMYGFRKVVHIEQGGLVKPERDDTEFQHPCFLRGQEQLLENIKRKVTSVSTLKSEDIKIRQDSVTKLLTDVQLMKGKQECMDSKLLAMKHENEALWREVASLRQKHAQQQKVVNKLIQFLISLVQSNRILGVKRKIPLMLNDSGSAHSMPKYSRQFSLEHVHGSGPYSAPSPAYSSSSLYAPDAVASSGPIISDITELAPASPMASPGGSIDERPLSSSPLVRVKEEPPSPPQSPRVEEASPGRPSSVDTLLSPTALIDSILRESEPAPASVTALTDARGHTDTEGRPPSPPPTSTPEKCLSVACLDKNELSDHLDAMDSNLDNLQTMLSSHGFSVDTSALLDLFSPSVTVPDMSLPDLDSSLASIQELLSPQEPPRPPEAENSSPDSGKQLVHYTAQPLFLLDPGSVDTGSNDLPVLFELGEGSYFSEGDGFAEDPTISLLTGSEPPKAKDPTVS
Sequence of ETV1 (P50549 whole entry): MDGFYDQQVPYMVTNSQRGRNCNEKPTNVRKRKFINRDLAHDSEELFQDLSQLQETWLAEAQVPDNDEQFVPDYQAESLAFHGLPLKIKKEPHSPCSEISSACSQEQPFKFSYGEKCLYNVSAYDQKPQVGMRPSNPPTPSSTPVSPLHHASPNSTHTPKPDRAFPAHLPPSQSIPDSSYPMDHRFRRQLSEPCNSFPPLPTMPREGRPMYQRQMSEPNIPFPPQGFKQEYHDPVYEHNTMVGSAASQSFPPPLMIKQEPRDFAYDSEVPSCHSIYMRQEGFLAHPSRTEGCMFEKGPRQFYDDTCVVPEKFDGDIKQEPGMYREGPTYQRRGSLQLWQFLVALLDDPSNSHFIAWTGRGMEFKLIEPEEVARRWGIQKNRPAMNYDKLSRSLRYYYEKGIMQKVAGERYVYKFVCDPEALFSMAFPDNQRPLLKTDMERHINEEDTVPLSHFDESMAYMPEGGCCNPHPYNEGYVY
Sequence of ELF4 (Q99607 whole entry): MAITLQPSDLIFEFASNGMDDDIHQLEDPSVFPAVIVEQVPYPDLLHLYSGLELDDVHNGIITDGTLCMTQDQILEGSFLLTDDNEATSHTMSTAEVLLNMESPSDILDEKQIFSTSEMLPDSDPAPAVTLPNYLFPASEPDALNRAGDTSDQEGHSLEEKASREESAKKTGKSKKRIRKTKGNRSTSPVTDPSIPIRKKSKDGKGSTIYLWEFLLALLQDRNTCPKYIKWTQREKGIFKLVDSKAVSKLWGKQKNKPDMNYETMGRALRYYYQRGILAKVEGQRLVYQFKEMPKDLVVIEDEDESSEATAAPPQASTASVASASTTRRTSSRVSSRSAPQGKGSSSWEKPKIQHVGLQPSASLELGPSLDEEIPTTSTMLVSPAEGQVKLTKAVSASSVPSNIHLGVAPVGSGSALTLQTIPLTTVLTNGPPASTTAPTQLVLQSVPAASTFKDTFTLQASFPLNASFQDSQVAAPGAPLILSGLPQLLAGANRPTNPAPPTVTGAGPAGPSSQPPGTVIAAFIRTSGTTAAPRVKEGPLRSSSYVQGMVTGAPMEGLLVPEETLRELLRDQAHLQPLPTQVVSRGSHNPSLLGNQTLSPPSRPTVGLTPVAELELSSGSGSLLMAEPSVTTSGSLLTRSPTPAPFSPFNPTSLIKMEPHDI

Sequence	binding signal (FEV)	binding signal (ETV5)	binding signal (HSF1)	binding signal (SPIC)	binding signal (ELF4)	binding signal (ELK4)	binding signal (ETV2)	binding signal (ELF3)	binding signal (CRX)	binding signal (ETV1)	binding signal (ERF)	binding signal (ETV3L)	binding signal (ETS2)	binding signal (SPDEF)	binding signal (ETV7)	binding signal (ELF5)	binding signal (ETV3)	binding signal (ETV6)
TTTGTA	1.52 fold enrichment (6-mer frequency, TF over GST control)	1.64 fold enrichment (6-mer frequency, TF over GST control)	1.65 fold enrichment (6-mer frequency, TF over GST control)	1.57 fold enrichment (6-mer frequency, TF over GST control)	1.58 fold enrichment (6-mer frequency, TF over GST control)	1.75 fold enrichment (6-mer frequency, TF over GST control)	1.53 fold enrichment (6-mer frequency, TF over GST control)	1.61 fold enrichment (6-mer frequency, TF over GST control)	1.89 fold enrichment (6-mer frequency, TF over GST control)	1.51 fold enrichment (6-mer frequency, TF over GST control)	1.63 fold enrichment (6-mer frequency, TF over GST control)	1.69 fold enrichment (6-mer frequency, TF over GST control)	1.52 fold enrichment (6-mer frequency, TF over GST control)	1.6 fold enrichment (6-mer frequency, TF over GST control)	1.53 fold enrichment (6-mer frequency, TF over GST control)	1.46 fold enrichment (6-mer frequency, TF over GST control)	1.63 fold enrichment (6-mer frequency, TF over GST control)	1.54 fold enrichment (6-mer frequency, TF over GST control)
CACGAT	1.23 fold enrichment (6-mer frequency, TF over GST control)	1.26 fold enrichment (6-mer frequency, TF over GST control)	1.27 fold enrichment (6-mer frequency, TF over GST control)	1.55 fold enrichment (6-mer frequency, TF over GST control)	1.34 fold enrichment (6-mer frequency, TF over GST control)	1.24 fold enrichment (6-mer frequency, TF over GST control)	1.17 fold enrichment (6-mer frequency, TF over GST control)	1.36 fold enrichment (6-mer frequency, TF over GST control)	1.39 fold enrichment (6-mer frequency, TF over GST control)	1.28 fold enrichment (6-mer frequency, TF over GST control)	1.29 fold enrichment (6-mer frequency, TF over GST control)	1.23 fold enrichment (6-mer frequency, TF over GST control)	1.24 fold enrichment (6-mer frequency, TF over GST control)	1.26 fold enrichment (6-mer frequency, TF over GST control)	1.32 fold enrichment (6-mer frequency, TF over GST control)	1.17 fold enrichment (6-mer frequency, TF over GST control)	1.29 fold enrichment (6-mer frequency, TF over GST control)	1.27 fold enrichment (6-mer frequency, TF over GST control)
